From PubChem BioAssay
Unmarked numbers belong to inactive results. Activity calls are given as the source filed them.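 The calls were made as follows, unless noted: active = viability at or under a set limit in both replicates, limit being median viability minus 3 SD (cut at about 48% in these data, passing the limit was not always enough); inconclusive = at or under the limit in just one replicate; inactive = at or above the limit in both replicates.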

Test: H69AR cell proliferation blockers – human, duplicate replicates, primary screen (AID 580);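 also: 100% = mean luminescence of untreated wells and 0% = no signal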
Settings: H69AR lung tumor cells viability, ATP luminescence, 72 h; at 10 µM; active compounds read low
In the case of `O=c1[nH]c2ccccc2nc1NCCN1CCOCC1`, the viability is reported as 97.1%.
Work on `c1ccc(Nc2ccccc2Nc2ccccn2)nc1` yielded a viability of 91.7%.
`COc1ccc(-n2c(COc3cccc(C)c3)nnc2SCC(=O)NCc2ccco2)cc1` gave a viability of 85.4%.
In the case of `C=CCc1cc(C(=O)N2CCCCC2)ccc1O`, the viability is reported as 92.3%.
`CCCC(=O)Nc1ccc2oc(-c3cccnc3)nc2c1` showed a viability of 88.5%.
Work on `Cc1ccccc1-n1c(=O)cc(N2CCN(C(=O)c3ccco3)CC2)[nH]c1=O` yielded a viability of 98.3%.
Work on `O=C(O)CN1C(=O)C2(OCCCO2)c2ccccc21` yielded a viability of 85.1%.
With `CC(C)(C)C(=O)/C=C(\N)c1ccccn1` the viability was 100%.
With `CCOC(=O)C1CCCN(c2c(N3CCN(c4ccccn4)CC3)c(=O)c2=O)C1` (stereo not given) the viability was 102%.
Molecule `CC1CCN(S(=O)(=O)c2ccc(S(=O)(=O)NCC(=O)C(C)(C)C)cc2)CC1` has a viability of 91.8%.
With `O=C(CSc1nnc2scc(-c3ccccc3)n12)N1CCN(Cc2ccccc2)CC1` the viability was 78.5%.
For `CC1(C)CNC(=O)CC(C)(C)N1O`, the viability was 95.6%.
For `Cc1cc(NC(=O)CCOc2ccccc2)no1`, the viability was 88.6%.
With `CCOc1ccc2cc(C#N)c(SCC(=O)N3CCCC3)nc2c1` the viability was 87.3%.
In the case of `COc1cccc(Oc2cnc(N)nc2-c2ccc(OC)cc2O)c1`, the viability is reported as 10.8% (active).
In the case of `CCOC(OCC)P(=O)(C(C)C)C(C)C`, the viability is reported as 91.8%.
Work on `O=C1C(C=NCCCn2ccnc2)=C(O)c2ccccc21` yielded a viability of 99.2%.
For `CCCN(S(=O)(=O)c1ccc(OCC)cc1)S(=O)(=O)c1cccs1`, the viability was 89.8%.
Work on `N#Cc1nc(COc2ccc(Br)cc2)oc1N1CCCC1` yielded a viability of 87.5%.
`CCOC(=O)N1CCN(Cc2cc(=O)oc3ccc4ccccc4c23)CC1` showed a viability of 87.3%.
`COc1ccc(OC)c(C2C3=C(CCCC3=O)Nc3c2c(=O)n(C)c(=O)n3C)c1` (stereo not given) gave a viability of 102%.
`CCOc1ccc(C2CC(=O)NC3=C2C(=O)CCC3)cc1Cl` (stereo not given) gave a viability of 99.4%.
With `COc1ccc2nc(NC(=O)c3ccoc3C)sc2c1` the viability was 26.1% (active).
Work on `O=C(NCC(=O)N1CCC(N2CCCCC2)CC1)C1CCCCC1` yielded a viability of 94.4%.
For `O=C(NCCN1CCOCC1)c1ccc2c(c1)N(Cc1ccccc1)C(=O)CS2`, the viability was 99.4%.
In the case of `CCC(c1nnnn1Cc1ccco1)N(CCc1ccccc1)Cc1cc2cccc(C)c2[nH]c1=O` (stereo not given), the viability is reported as 62.9%.
For `CC(C)=CCCC(C)N(C=O)C(C)CCC=C(C)C` (stereo not given), the viability was 87.8%.
`Cc1c(C(=O)NCc2cccnc2)oc2ccc(S(=O)(=O)N3CCCCC3)cc12` showed a viability of 70.5%.
Molecule `Cc1ccc(C(C)C)c(OCCn2c(=O)oc3ccccc32)c1` has a viability of 95.8%.
For `CCn1nc(C(=O)OCC(=O)N2CCc3ccccc32)c2ccccc2c1=O`, the viability was 96.8%.
In the case of `COC(=O)c1cc(-c2c(C)oc3cc(O)ccc3c2=O)c(C)o1`, the viability is reported as 84.9%.
`CCOC(=O)N1CCN(S(=O)(=O)c2ccc(OCC)c(C)c2)CC1` gave a viability of 103%.
With `CC1CC(=O)C2=C(C1)OC(N)=C(C#N)C2c1coc2ccccc2c1=O` (stereo not given) the viability was 97.3%.
`COc1ccc(-c2nnc(SCCC(=O)O)n2-c2ccccc2)cc1` showed a viability of 95.2%.
With `CCCCn1c(SCC(=O)Nc2ccc(OC)cc2)nc2ccc(N3CCOCC3)cc2c1=O` the viability was 89.6%.
In the case of `CCOC(=O)c1cc2cc(F)ccc2nc1C`, the viability is reported as 108%.
Work on `Cc1nc2ccccn2c1C(=O)NCCCN1CCOCC1` yielded a viability of 102%.
In the case of `Cc1cc(-c2ccccc2)c2c3c(cn2n1)c(=O)n(C)c(=O)n3C`, the viability is reported as 75.6%.
For `CCOC(=O)N1CCC(O)(c2cc(C)c(C)cc2C)CC1`, the viability was 99.4%.
In the case of `O=C(C1CCCN(S(=O)(=O)c2cccnc2)C1)N1CCN(c2ccccn2)CC1` (stereo not given), the viability is reported as 98.7%.

Test: MRP1 drug-resistance reversers in H69AR cells – cell-based, doxorubicin co-treatment, pilot screen (AID 601;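 active = viability loss from added drug above about 55%, and viability with drug at most 40%, in both replicates, limit read from the data, passing the limit was not always enough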)
Settings: H69AR cells + 2 uM doxorubicin, CellTiter-Glo, 72 h; at 10 µM; active compounds read high
For `O=c1[nH]c2ccccc2nc1NCCN1CCOCC1`, the differential viability (reversal) was 7.97%.
Work on `c1ccc(Nc2ccccc2Nc2ccccn2)nc1` yielded a differential viability (reversal) of -7.51%.
With `COc1ccc(-n2c(COc3cccc(C)c3)nnc2SCC(=O)NCc2ccco2)cc1` the differential viability (reversal) was -10.3%.
`C=CCc1cc(C(=O)N2CCCCC2)ccc1O` showed a differential viability (reversal) of -15.2%.
`CCCC(=O)Nc1ccc2oc(-c3cccnc3)nc2c1` gave a differential viability (reversal) of -7.42%.
`Cc1ccccc1-n1c(=O)cc(N2CCN(C(=O)c3ccco3)CC2)[nH]c1=O` showed a differential viability (reversal) of 9.79%.
With `O=C(O)CN1C(=O)C2(OCCCO2)c2ccccc21` the differential viability (reversal) was -0.23%.
For `CC(C)(C)C(=O)/C=C(\N)c1ccccn1`, the differential viability (reversal) was 2.67%.
`CCOC(=O)C1CCCN(c2c(N3CCN(c4ccccn4)CC3)c(=O)c2=O)C1` (stereo not given) gave a differential viability (reversal) of 15%.
Work on `CC1CCN(S(=O)(=O)c2ccc(S(=O)(=O)NCC(=O)C(C)(C)C)cc2)CC1` yielded a differential viability (reversal) of 6.57%.
For `O=C(CSc1nnc2scc(-c3ccccc3)n12)N1CCN(Cc2ccccc2)CC1`, the differential viability (reversal) was 8.52%.
Work on `CC1(C)CNC(=O)CC(C)(C)N1O` yielded a differential viability (reversal) of 3.01%.
In the case of `Cc1cc(NC(=O)CCOc2ccccc2)no1`, the differential viability (reversal) is reported as 2.89%.
In the case of `CCOc1ccc2cc(C#N)c(SCC(=O)N3CCCC3)nc2c1`, the differential viability (reversal) is reported as 11.5%.
Molecule `COc1cccc(Oc2cnc(N)nc2-c2ccc(OC)cc2O)c1` has a differential viability (reversal) of -47.3%.
Molecule `CCOC(OCC)P(=O)(C(C)C)C(C)C` has a differential viability (reversal) of 3.12%.
With `O=C1C(C=NCCCn2ccnc2)=C(O)c2ccccc21` the differential viability (reversal) was 17.2%.
In the case of `CCCN(S(=O)(=O)c1ccc(OCC)cc1)S(=O)(=O)c1cccs1`, the differential viability (reversal) is reported as 5.81%.
For `N#Cc1nc(COc2ccc(Br)cc2)oc1N1CCCC1`, the differential viability (reversal) was 0.745%.
`CCOC(=O)N1CCN(Cc2cc(=O)oc3ccc4ccccc4c23)CC1` showed a differential viability (reversal) of 7.66%.
Molecule `COc1ccc(OC)c(C2C3=C(CCCC3=O)Nc3c2c(=O)n(C)c(=O)n3C)c1` (stereo not given) has a differential viability (reversal) of -5.08%.
`CCOc1ccc(C2CC(=O)NC3=C2C(=O)CCC3)cc1Cl` (stereo not given) showed a differential viability (reversal) of 14.2%.
Molecule `COc1ccc2nc(NC(=O)c3ccoc3C)sc2c1` has a differential viability (reversal) of -13.7%.
With `O=C(NCC(=O)N1CCC(N2CCCCC2)CC1)C1CCCCC1` the differential viability (reversal) was 1.99%.
`O=C(NCCN1CCOCC1)c1ccc2c(c1)N(Cc1ccccc1)C(=O)CS2` showed a differential viability (reversal) of 4.81%.
For `CCC(c1nnnn1Cc1ccco1)N(CCc1ccccc1)Cc1cc2cccc(C)c2[nH]c1=O` (stereo not given), the differential viability (reversal) was -3.2%.
`CC(C)=CCCC(C)N(C=O)C(C)CCC=C(C)C` (stereo not given) showed a differential viability (reversal) of 7.05%.
In the case of `Cc1c(C(=O)NCc2cccnc2)oc2ccc(S(=O)(=O)N3CCCCC3)cc12`, the differential viability (reversal) is reported as -20.9%.
`Cc1ccc(C(C)C)c(OCCn2c(=O)oc3ccccc32)c1` gave a differential viability (reversal) of 13.5%.
Molecule `CCn1nc(C(=O)OCC(=O)N2CCc3ccccc32)c2ccccc2c1=O` has a differential viability (reversal) of 2.27%.
`COC(=O)c1cc(-c2c(C)oc3cc(O)ccc3c2=O)c(C)o1` showed a differential viability (reversal) of -6.25%.
Molecule `CCOC(=O)N1CCN(S(=O)(=O)c2ccc(OCC)c(C)c2)CC1` has a differential viability (reversal) of 17.6%.
`CC1CC(=O)C2=C(C1)OC(N)=C(C#N)C2c1coc2ccccc2c1=O` (stereo not given) gave a differential viability (reversal) of 10.6%.
`COc1ccc(-c2nnc(SCCC(=O)O)n2-c2ccccc2)cc1` showed a differential viability (reversal) of -2.17%.
`CCCCn1c(SCC(=O)Nc2ccc(OC)cc2)nc2ccc(N3CCOCC3)cc2c1=O` gave a differential viability (reversal) of 0.605%.
With `CCOC(=O)c1cc2cc(F)ccc2nc1C` the differential viability (reversal) was 20.9%.
`Cc1nc2ccccn2c1C(=O)NCCCN1CCOCC1` gave a differential viability (reversal) of 5.8%.
Work on `Cc1cc(-c2ccccc2)c2c3c(cn2n1)c(=O)n(C)c(=O)n3C` yielded a differential viability (reversal) of -0.565%.
With `CCOC(=O)N1CCC(O)(c2cc(C)c(C)cc2C)CC1` the differential viability (reversal) was 9.24%.
`O=C(C1CCCN(S(=O)(=O)c2cccnc2)C1)N1CCN(c2ccccn2)CC1` (stereo not given) gave a differential viability (reversal) of 8.35%.
